Here are results for 32 molecules from PubChem BioAssay (NCATS).

Results filed as inconclusive are left out. Activity calls are given as the source filed them. Unless noted, calls come from the whole dose curve; as a rule, active = well fitted curve in the direction sought with a large enough effect; inconclusive = small, poorly fitted or top-dose-only effect, or effect the other way, or another doubt; inactive = no such curve, though single readings can be large or run the other way. Residues, ends and D or L forms follow the SMILES beside them. *: point of attachment. Cbz = O=C(OCc1ccccc1)*

Beta-2 adrenergic receptor (Homo sapiens), sequence (P07550 whole entry, looked up): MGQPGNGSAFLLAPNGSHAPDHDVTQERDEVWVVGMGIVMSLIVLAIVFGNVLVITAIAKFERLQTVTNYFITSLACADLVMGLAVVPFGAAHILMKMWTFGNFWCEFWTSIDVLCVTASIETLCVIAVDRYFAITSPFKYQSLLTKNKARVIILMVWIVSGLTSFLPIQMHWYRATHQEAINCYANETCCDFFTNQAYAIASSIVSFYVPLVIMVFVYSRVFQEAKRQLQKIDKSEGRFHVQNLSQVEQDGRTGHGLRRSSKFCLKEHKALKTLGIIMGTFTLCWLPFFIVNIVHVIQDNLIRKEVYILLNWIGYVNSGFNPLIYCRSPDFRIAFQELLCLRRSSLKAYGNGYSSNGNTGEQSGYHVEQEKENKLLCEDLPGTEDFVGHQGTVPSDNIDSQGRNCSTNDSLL

Test system in one experiment: not listed separately
Nature of the experiment: qHTS Validation Assay to Find Inhibitors of Chronic Active B-Cell Receptor Signaling (AID 485345; active = well fitted curve in the direction sought with a large enough effect in the main read-out, with a control signal flat, not every such curve was filed as active). Conditions: ABC-DLBCL cells, chronic BCR signaling reporter, CBG luciferase; series mostly up to 46.1 µM. Put shortly:
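Read-out: ratio of filter-corrected green (IkappaBalpha fusion) to red (native) luciferase signal in doxycycline-induced TMD8 cells after 4 h at 37C. Titration spanned 46 uM–3 nM; Data were normalised to basal cells and 10 uM MG-132 wells.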
A general note: Quantitative high-throughput screening tests each substance at several concentrations.
In the case of `Cc1nc(N=Nc2cc(S(=O)(=O)O)c3cc([N+](=O)[O-])cc(S(=O)(=O)O)c3c2)c(COP(=O)(O)O)c(C=O)c1O`, the molecule was called inactive.

In the case of `CN1CC(O)C(O)C(O)C1CO` (configuration not stated), the outcome was inactive.

In the case of `CCCCCCCCCCCCCCSCC(=O)O`, the molecule was classed as inactive.

Turning to `CCCCCCC/C=C\CCCCCCCCC(=O)O`, the outcome was inactive.

Turning to `C=C1C[C@@]23CC[C@H]4[C@@](C)(CCC[C@@]4(C)C(=O)O)[C@@H]2CC[C@]1(O)C3`, the call was inactive.

Regarding `CCCCCCC(=O)OC1CC(C)(C)NC(C)(C)C1`, the call was inactive.

Another experiment addresses Beta-2 adrenergic receptor (Homo sapiens) (UniProt P07550). The experiment is described as follows: qHTS validation assay of beta-arrestin-biased ligands of beta2-adrenergic receptor (AID 485366). Conditions: cell-based beta-arrestin recruitment to ADRB2, qHTS; series mostly up to 46.1 µM. Put shortly: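 Luminescence from a tTA-responsive luciferase, induced when recombinant beta-arrestin is recruited to recombinant beta2-AR, served as the agonism signal. Cells were exposed to compound for 18 hr at 37 degrees C; titrations spanned up to 46 microM.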
As for `N=C(N)c1ccc(OCCCCCOc2ccc(C(=N)N)cc2)cc1` (tested in a mixture with another compound), the molecule was called inactive.

For the molecule `N#C/C(=C\c1ccc(O)c(O)c1)C(=O)NCCCNC(=O)/C(C#N)=C/c1ccc(O)c(O)c1`, the result was inactive.

Take `O=C(O)C1=CCCN(CCON=C(c2ccccc2)c2ccccc2)C1`: the call was inactive.

With `CC(=O)SC1CC2=CC(=O)CC[C@]2(C)C2CC[C@@]3(C)C(CC[C@@]34CCC(=O)O4)C12` (some centres not stated), the molecule was classed as inactive.

`COc1ccc(CCn2nnnc2C2(c3ccc(C)cc3)CC2)cc1`: the result was inactive.

In the case of `CC(C)[C@@H]1CC[C@@H](C)C[C@@H]1P(=O)(c1ccccc1)c1ccccc1`, the molecule was classed as inactive.

Consider `O=c1cc(O)cc(/C=C/c2ccc(O)c(O)c2)o1`, for which the molecule was classed as inactive.

Take `Nc1ncnc2c1ncn2C1CCCO1` (configuration not stated): the molecule was classed as inactive.

For the molecule `O=C(O)C1=CC(=C(c2ccc(O)c(C(=O)O)c2)c2ccc(O)c(C(=O)O)c2)C=CC1=O`, the molecule was classed as inactive.

As for `CCCn1c(=O)c(C)cn2nc(N)nc12`, the call was inactive.

As for `C=CC1(C)CC(=O)C2(O)C(C)(O1)C(OC(C)=O)C(O)C1C(C)(C)CCC(O)C12C` (configuration not stated), the outcome was inactive.

In the case of `O=c1[nH]c(=O)c2nc3ccccc3nc2[nH]1`, the molecule was classed as inactive.

Regarding `CC(C)C[C@H](NC(=O)C1OC1C(=O)O)C(=O)NCCCCN=C(N)N` (some centres not stated), the molecule was called inactive.

For the molecule `O=C(O)CCC/C=C\C[C@@H]1[C@@H](/C=C/[C@H](O)C2Cc3ccccc3C2)[C@@H](F)C[C@@H]1O`, the outcome was inactive.

With `CC(C)[C@H](NC(=O)OCc1ccccc1)C(=O)N[C@H](C=O)Cc1ccccc1` (Cbz-Val-Phe-aldehyde), the call was inactive.

With `NC(=Nc1ccccc1)NC(=O)c1nc(Cl)c(N)nc1N`, the call was inactive.

As to `N[C@H](C(=O)O)[C@H](Cc1ccccc1)C(=O)O`, the molecule was called inactive.

`CC(=O)O[C@H]1Cc2ccccc2N(C(N)=O)c2ccccc21`: the call was inactive.

Consider `NS(=O)(=O)c1cccc2c1c([N+](=O)[O-])cc1nc(O)c(O)nc12`, for which the molecule was called inactive.

As for `Nc1nc2c(nc(Br)n2C2OC3COP(=O)(O)O[C@@H]3C2O)c(=O)[nH]1` (some centres not stated), the molecule was classed as inactive.

With `NCC(O)C1CCCCCCC1` (configuration not stated), the outcome was inactive.

Regarding `CCN(c1nc(N)c(C(=O)N=C(N)N)nc1Cl)C(C)C`, the molecule was called inactive.

Consider `O=c1ccc2c(OCCCCc3ccccc3)c3ccoc3cc2o1`, for which the molecule was called inactive.

With `Cc1nc(N=Nc2cc(S(=O)(=O)O)c3cc([N+](=O)[O-])cc(S(=O)(=O)O)c3c2)c(COP(=O)(O)O)c(C=O)c1O`, the outcome was inactive.

As for `CN1CC(O)C(O)C(O)C1CO` (configuration not stated), the result was inactive.

Consider `CCCCCCCCCCCCCCSCC(=O)O`, for which the call was inactive.

With `CCCCCCC/C=C\CCCCCCCCC(=O)O`, the molecule was classed as inactive.

On to `Cc1ccc([N+](=O)[O-])cc1S(=O)(=O)N(C)C`, for which the result was inactive.

Consider `O=C(O)c1ccccc1Nc1cccc(OCc2ccc3ccccc3n2)c1`, for which the outcome was inactive.

In the case of `CCCCCCC(=O)OC1CC(C)(C)NC(C)(C)C1`, the result was inactive.

As to `O=C(O)/C(=C/c1c(C(=O)O)[nH]c2cc(Cl)cc(Cl)c12)c1ccccc1`, the call was inactive.
